# BoNT A protease – BoNT/A light chain protease inhibitors, primary screen, biochemical, flow cytometry, MLPCN library | Botulinum neurotoxin type A light chain protease (Clostridium botulinum A str. ATCC 3502) | multiplex microsphere protease substrate cleavage | inhibition, % at 10 µM | 0.17% of 360,000 active | AID 588499, 2011; also: plate controls were buffer without enzyme for full effect and enzyme alone for no effect
# MazEF act – activators of E. coli MazEF toxin-antitoxin RNase, primary screen, biochemical, fluorescence, uHTS; Endoribonuclease toxin MazF (Escherichia coli (strain K12)), P0AE70; FAM/BHQ RNA-DNA oligo cleavage fluorescence, 5 h; activation, % at 20 µM; 0.32% of 350,000 active; in the data active = activation above about 50%
# Bead autofluor – counter-screen for toxin protease inhibitors: compound fluorescence | 3.1% of 360,000 active | fluorescence intensity (test concentration not listed) | compound autofluorescence counterscreen, microsphere flow cytometry; stronger effect = higher value; in the data active = fluorescence intensity above about 16000; inconclusive = no clear call, values can overlap the other calls
# Anthrax LF prot – Bacillus anthracis LF protease inhibitors, primary screen, biochemical, multiplex microsphere, MLPCN library; Lethal factor (Bacillus anthracis), P15917; multiplex microsphere protease cleavage assay; inhibition, % at 10 µM; 0.12% of 360,000 active; AID 588501, 2011; also: plate controls were buffer without enzyme for full effect and enzyme alone for no effect
# Target sequence (P15917 whole entry, looked up): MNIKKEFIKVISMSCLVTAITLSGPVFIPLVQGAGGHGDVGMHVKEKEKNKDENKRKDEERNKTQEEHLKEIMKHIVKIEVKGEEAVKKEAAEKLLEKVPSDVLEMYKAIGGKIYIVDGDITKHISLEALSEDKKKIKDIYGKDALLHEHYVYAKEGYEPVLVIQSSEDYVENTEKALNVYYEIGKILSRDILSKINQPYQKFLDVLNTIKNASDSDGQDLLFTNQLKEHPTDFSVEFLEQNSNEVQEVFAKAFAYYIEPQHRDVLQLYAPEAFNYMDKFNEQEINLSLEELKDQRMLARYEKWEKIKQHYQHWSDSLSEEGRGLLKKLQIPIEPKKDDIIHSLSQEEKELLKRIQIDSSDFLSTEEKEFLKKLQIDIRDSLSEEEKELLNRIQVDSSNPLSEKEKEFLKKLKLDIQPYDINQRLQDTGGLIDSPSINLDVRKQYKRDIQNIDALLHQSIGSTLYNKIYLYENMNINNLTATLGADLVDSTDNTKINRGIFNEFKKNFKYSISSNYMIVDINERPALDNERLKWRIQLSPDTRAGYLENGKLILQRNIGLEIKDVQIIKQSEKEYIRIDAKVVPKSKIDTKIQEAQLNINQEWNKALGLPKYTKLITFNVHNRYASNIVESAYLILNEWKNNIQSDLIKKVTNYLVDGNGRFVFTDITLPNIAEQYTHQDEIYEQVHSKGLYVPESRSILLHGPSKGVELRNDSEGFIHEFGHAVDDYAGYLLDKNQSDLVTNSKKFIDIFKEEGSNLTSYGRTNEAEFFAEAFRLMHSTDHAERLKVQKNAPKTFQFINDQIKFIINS
# BH1578 lux ind – inducers of Vibrio cholerae quorum light production without autoinducers, primary screen, BH1578 luxS cqsA deficient, single point; V. cholerae BH1578 lux reporter, luminescence, 6 h; activation, % at 18.7 µM; 0.16% of 350,000 active; AID 588436, 2011; in the data active = activation mostly above about 9.7%, no sharp cut-off; inconclusive = no clear call, values can overlap the other calls; inactive = mostly below about 3.7%
# BoNT F protease – BoNT/F light chain protease inhibitors, primary screen, biochemical, flow cytometry, MLPCN library | Botulinum neurotoxin type F light chain protease (Clostridium botulinum) | Multiplex microsphere protease cleavage assay | inhibition, % at 10 µM | 0.22% of 360,000 active; in the data active = inhibition above about 35%, passing the limit was not always enough; inconclusive = no clear call, values can overlap the other calls; also: plate controls were buffer without enzyme for full effect and enzyme alone for no effect
# * = called active by the depositor; i = inactive; ? = inconclusive; · = not tested or not shown. Only some compounds are listed: those with a hit (about 3.9% of all), similar ones and a draw of the others. Rule as the data show it, unless noted: active = inhibition above about 30%; inconclusive = no clear call, values can overlap the other calls; inactive = below that.
SMILES,BoNT A protease,MazEF act,Bead autofluor,Anthrax LF prot,BH1578 lux ind,BoNT F protease
Cc1ccc(C(=O)COC(=O)CNC(=O)c2ccco2)cc1,-1,5,20040*,1,5,-2
CCCC(=O)NC(c1ccco1)c1c(O)ccc2ccccc12 (stereo not given),?,-7,24638*,-1,2,-2
CCCCN1C(=O)/C(=C/C=C2\SCCN2C)SC1=S,1,530*,5456,2,i,-12
COc1cccc2c(C)nc(Nc3nc(CSc4nnc(C)s4)cc(=O)[nH]3)nc12,1,62*,3194,-4,0,4
CCOC(=O)c1c(-c2ccc(C)o2)csc1NC(=O)CN(C)CC(=O)Nc1ccc(C)cc1,1,-17,20236*,-4,-7,1
COc1ccccc1NS(=O)(=O)c1cccc(C(=O)NCC(c2ccccc2OC)N2CCCC2)c1 (stereo not given),1,1,20056*,0,-1,8
CCCNC(=O)C1(C)CCN1C(=O)c1cc(C)n(C)n1 (stereo not given),0,·,3860,-6,i,-4
CCOC(=O)C1CCCN(C(=S)Nc2ccc(Nc3ccccc3)cc2)C1 (stereo not given),0,2,3346,1,i,-7
COc1ccc(OC(F)(F)F)cc1CC1(C)C(=O)Nc2ccc(-c3ccsc3)cc21 (stereo not given),0,·,3690,0,i,-3
CCOc1ccc(C2C(C#N)=C(N)Oc3cc(O)ccc32)cc1OCC (stereo not given),0,-1,4284,-16,i,6
COC(=O)CSc1nnc(CNC(=O)c2ccccc2OC)n1C,-1,4,11773,-1,i,-14
CCOC(=O)C1C(=O)NC(SC)=C(C#N)C1c1ccccc1F (stereo not given),0,3,22567*,-2,i,1
CCCCNC(=S)NNC(=O)CCn1cc(C)cn1,-1,3,2574,1,0,-8
Cc1cc(SCC(=O)c2cccs2)n2nc(C)c(-c3ccc(Cl)cc3)c2n1,-1,-7,1987,-1,-1,-3
CCCn1c(N)c(C(=O)COC(=O)c2cccc(S(=O)(=O)N3CCOCC3)c2)c(=O)[nH]c1=O,5,2,?,1,i,2
O=C(C1CCCN(Cc2cccc(F)c2)C1)N1CCCCC1 (stereo not given),0,7,16903*,-1,6,2
O=C(Nc1cccc(S(=O)(=O)N2CCCC2)c1)c1cccc(S(=O)(=O)N2CCOCC2)c1,0,-5,3115,-8,0,-2
COc1ccc(CCN(C)C(=S)Nc2cccc(C)c2)cc1OC,9,-17,4945,12,i,31
Cc1cc(C(=O)N2CCN(c3ncccn3)CC2)c(C)o1,-4,13,21168*,-1,i,-3
CC(C)(C)C(=O)n1nc(-c2ccccc2)oc1=O,0,-4,2031,1,0,-3
Cc1ccc(NC(=O)c2oc3ccccc3c2NC(=O)c2ccc3c(c2)OCO3)cc1,5,-3,20506*,0,-1,4
O=C(N/N=C/C=C/c1ccccc1)c1cccc(Br)c1,0,53*,13299,-2,-1,-7
Cc1[nH]n(-c2ccccc2)c(=O)c1CCO,-1,8,4688,10,0,1
CC(C)[C@H](NC(=O)NCc1ccc(Cl)cc1)C(=O)O,-2,3,23334*,1,-1,0
COc1ccc(NC(=O)COC(=O)c2ccc(OC)c(S(=O)(=O)N3CCCC3)c2)cc1OC,-1,6,3268,-6,4,-7
SMILES,BoNT A protease,MazEF act,Bead autofluor,Anthrax LF prot,BH1578 lux ind,BoNT F protease
O=C(c1cc(-c2ccccc2)nc2ccccc12)N1N=C(C(F)F)CC1(O)C(F)F (stereo not given),-7,6,26128*,-3,0,-11
COn1c(=S)[nH]c2ccccc2c1=O,?,1,22258*,-2,-2,1
C=C(C)CSc1nnc([C@@H](N)Cc2c[nH]c3ccccc23)o1,?,-3,19997*,-2,i,-6
Cc1ccc(C(=O)C[n+]2cccc3cc(C)ccc32)cc1,1,-3,9902,1,i,6
COC(=O)c1ccc(CNC(=O)CCNC(=O)c2ccco2)cc1,·,-4,·,·,i,·
CCCCn1c(N)c(Sc2ccccc2)c(=O)[nH]c1=O,-8,9,25818*,-6,0,-10
COc1ccc(NC(=O)CSc2nnc3n2CCCCC3)cc1OC,0,-26,3805,-3,i,1
O=C(Nc1ccn(CC(=O)N2CCN(c3ccccn3)CC2)c(=O)n1)OCc1ccccc1,0,10,3819,-4,i,7
COc1ccc(Nc2sc(C(=O)c3ccc(Cl)cc3)c(N)c2C(=O)Nc2ccccc2OC)cc1,-2,4,22771*,-3,-3,-7
CCOC(=O)c1cc(-c2ccc(OC)cc2)nc2c1c(C)nn2CCC(N)=S,0,5,2846,-3,0,-8
COc1ccc(OC)c(CNc2nc3ccccc3n2CCN2CCCCC2)c1,0,4,16368*,-2,-2,-6
CCOCCCNC(=O)CCNC(=O)c1cc(OC)c(OC)c(OC)c1,-1,3,20238*,-4,i,-3
COc1ccc(Cl)cc1NC(=O)CSc1nnc(CNC(=O)c2cccs2)o1,0,10,5765,2,0,5
Cc1cc2nc(C3CCCCC3)c(Cc3ccccc3)n2c(C)c1Br,0,·,5337,-2,·,-7
CCOc1cc(N(CC)CC)ccc1/C=C(/C#N)c1nc2ccccc2[nH]1,-4,132*,12266,0,6,42*
Cc1cc(C)c2c(CN3CCN(c4ccccc4F)CC3)cc(=O)oc2c1,-1,·,4197,-8,·,9
CN1CCN(S(=O)(=O)Cc2ccc(Cl)cc2)CC1,5,3,3510,?,0,36*
O=C(CN(c1ccc(F)cc1)S(=O)(=O)c1ccc2c(c1)OCCO2)NCC1CCCO1 (stereo not given),1,-16,22449*,2,i,1
COc1ccc(C(=O)Nc2ccc(C)cn2)c(OC)c1,-4,18,21063*,-2,-2,-6
COC(=O)c1ccccc1NC(=O)CC(=O)Nc1ccccc1C(=O)OC,2,7,3791,9,0,13
CCN(CC)C(=O)C1CCCN(C/C=C/c2ccccc2)C1 (stereo not given),-6,-15,25287*,-2,i,-6
Cc1ccc(-c2nc(-c3cccnc3)no2)cc1,0,3,4766,-2,i,9

# Source: PubChem (several laboratories)
